The values below come from PubChem BioAssay (NCATS).

Where “and” joins values, the source holds several entries; their conditions need not be identical. Equal entries are not always repeated. Results filed as inconclusive are left out. The list shows a part of the results. A call without a number means that no potency is given here. Calls of active or inactive are those of the source. Unless noted, calls follow the shape of the dose curve; as a rule, active = well fitted curve in the direction sought with a large enough effect; inconclusive = small, poorly fitted or top-dose-only effect, or another doubt; inactive = no such curve, though single readings can be large; an effect the other way counts as inactive or inconclusive.

Assay [1] can be described thus: Confirmation and Secondary Assay for Modulators of Hemoglobin Beta Chain Splicing at IVS2 654 locus (AID 910).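 Also: HeLa cells stably carrying EGFP split by mutant beta-globin IVS2-654 intron.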 In short, it runs like this:
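HeLa cells stably expressing EGFP interrupted by β-globin IVS2-654 intron, seeded overnight in Opti-MEM/2% FCS, then treated 2 days at 37 °C. Restored splicing read as total peak GFP intensity per well by laser scanning cytometry (488 nm excitation, 500–520 nm emission); 500 nM antisense PNA as control.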

Assay [2] is described as follows: Confirmation and Secondary Assay for Modulators of Hemoglobin Beta Chain Splicing at IVS2 705 locus (AID 930).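 Also: HeLa cells stably expressing the EGFP-705 splicing reporter; GFP fluorescence per well restored by corrected splicing of the IVS2-705 intron in EGFP; series mostly up to about 46 µM.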 The gist of the method:
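HeLa EGFP-705 reporter; 500 cells/well, o/n 37C 5% CO2; cpd 2 d; 488 ex/500-520 em laser scan; total peak GFP intensity/well. Ref: 500 nM […] antisense PNA.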

For assay [3], the target named is Cytochrome P450 3A4 (Homo sapiens) (UniProt P08684). Nature of the assay: qHTS Assay for Inhibitors and Substrates of Cytochrome P450 3A4 (AID 884). Also: nearly all actives have a fitted effect of over 50% in size. Also: potency is read from the fitted curve at half-maximal effect. The gist of the method:
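20 nM human CYP3A4 with 25 uM Luciferin-PPXE (at KM) in 200 mM KPO4, preincubated 10 min with compound; NADPH regeneration started a 60 min RT reaction. Luciferin detected by luminescence, normalized to 57 uM ketoconazole as full inhibition.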

Assay [4] in a line: S16 Schwann cell PMP22 intronic element beta-lactamase assay (AID 624044; calls by dose curve; also: nearly all actives have a fitted effect of over 15% in size). In short, it runs like this: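 Rat S16 Schwann cells with beta-Lac driven by a PMP22 intronic element, compound-treated 24 h at 37 °C. LiveBLAzer FRET B/G read: 460 nm normalized to potassium clavulanate vs DMSO; 535 nm FRET as viability; concentration-effect curves classified.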
Assay [5] concerns the target Cytochrome P450 2D6 (Homo sapiens) (UniProt P10635). Kind of assay: Cytochrome P450 family 2 subfamily D member 6 (CYP2D6) small molecule antagonists: luciferase biochemical (cell-free) qHTS assay (AID 1645840; active = well fitted curve in the direction sought with a large enough effect in the repeat runs; an effect the other way counts as inactive or inconclusive; also: series mostly up to about 57 µM; nearly all actives have a fitted effect of over 55% in size). In short, it runs like this:
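P450-Glo luminescent screen: recombinant CYP2D6 enzyme–proluciferin substrate mix preincubated with compound 10 min at room temperature, then NADPH regeneration added for 1 h at room temperature. Detection reagent added for 20 min; luciferin light read as relative luminescence units.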
Background: qHTS replaces the single test concentration by a dilution series.

In assay [6] the target is Cytochrome P450 2C9 (Homo sapiens) (UniProt P11712). Kind of assay: Cytochrome P450 family 2 subfamily C member 9 (CYP2C9) small molecule antagonists: luciferase biochemical (cell-free) qHTS assay (AID 1645842; active = well fitted curve in the direction sought with a large enough effect in the repeat runs; an effect the other way counts as inactive or inconclusive; also: potency is read from the fitted curve at half-maximal effect; nearly all actives have a fitted effect of over 55% in size). The gist of the method: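 Luminescence, after 20 min with luciferin detection reagent, reflected CYP2C9 turnover during a 1 h NADPH-driven reaction at 37C. Enzyme-substrate mix contained 0.4% bovine serum albumin and was preincubated with compound 10 min at room temperature.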
Cytochrome P450 2C9 (Homo sapiens), sequence (P11712 whole entry, looked up): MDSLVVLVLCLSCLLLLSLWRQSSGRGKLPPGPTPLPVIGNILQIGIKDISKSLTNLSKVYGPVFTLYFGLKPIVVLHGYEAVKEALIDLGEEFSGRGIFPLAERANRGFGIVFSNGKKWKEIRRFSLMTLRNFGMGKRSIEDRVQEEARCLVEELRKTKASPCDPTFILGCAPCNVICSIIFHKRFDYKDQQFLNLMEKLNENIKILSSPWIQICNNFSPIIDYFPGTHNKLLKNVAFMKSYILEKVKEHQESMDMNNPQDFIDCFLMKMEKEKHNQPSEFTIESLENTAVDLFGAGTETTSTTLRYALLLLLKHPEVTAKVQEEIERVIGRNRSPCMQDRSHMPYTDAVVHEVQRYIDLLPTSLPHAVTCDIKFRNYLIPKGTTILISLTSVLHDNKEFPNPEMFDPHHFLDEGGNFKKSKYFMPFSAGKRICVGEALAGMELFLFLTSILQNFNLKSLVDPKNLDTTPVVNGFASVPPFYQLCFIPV

For assay [7], the target named is DNA dC->dU-editing enzyme APOBEC-3G (Homo sapiens) (UniProt Q9HC16). Kind of assay: qHTS for inhibitors of Vif-A3G interactions: Validation (AID 588379). The gist of the method: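 HeLa cells stably expressing Vif and A3G-eYFP, 700 cells/well, incubated overnight at 37 deg C, then exposed to compound overnight at 37 deg C. Inhibition of Vif-mediated degradation read as increased yellow fluorescence (Ex 488/Em 500-530) by laser-scanning cytometry.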
DNA dC->dU-editing enzyme APOBEC-3G (Homo sapiens), sequence (Q9HC16 whole entry, looked up): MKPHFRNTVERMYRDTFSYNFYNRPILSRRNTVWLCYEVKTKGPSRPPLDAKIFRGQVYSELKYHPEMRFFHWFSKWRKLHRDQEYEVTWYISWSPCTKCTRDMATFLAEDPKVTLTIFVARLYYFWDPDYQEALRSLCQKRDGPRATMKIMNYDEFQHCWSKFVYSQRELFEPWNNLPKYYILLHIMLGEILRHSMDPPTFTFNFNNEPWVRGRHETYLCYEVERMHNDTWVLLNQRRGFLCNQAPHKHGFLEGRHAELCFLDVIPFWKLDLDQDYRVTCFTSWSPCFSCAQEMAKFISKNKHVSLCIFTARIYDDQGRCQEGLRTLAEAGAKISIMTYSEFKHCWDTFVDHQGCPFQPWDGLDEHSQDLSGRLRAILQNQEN

Assay [8] deals with Tyrosyl-DNA phosphodiesterase 1 (Homo sapiens) (UniProt Q9NUW8). Kind of assay: Confirmation Assay for Inhibitors of Tyrosyl-DNA Phosphodiesterase (TDP1) (AID 489007). Also: potency is read from the fitted curve at half-maximal effect; nearly all actives have a fitted effect of over 40% in size. As to conditions: recombinant human TDP1 enzymatic activity, dose-response. The gist of the method: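 Recombinant human Tdp1 (1 nM final), expressed in E. coli, preincubated 15 min with compound. Then 15 nM 5'-biotin/3'-phosphotyrosine-FITC DNA substrate added for 5 min at room temperature. AlphaScreen beads (10 ug/ml) added for 10 min; cleavage gives signal loss.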
Tyrosyl-DNA phosphodiesterase 1 (Homo sapiens), sequence (Q9NUW8 whole entry, looked up): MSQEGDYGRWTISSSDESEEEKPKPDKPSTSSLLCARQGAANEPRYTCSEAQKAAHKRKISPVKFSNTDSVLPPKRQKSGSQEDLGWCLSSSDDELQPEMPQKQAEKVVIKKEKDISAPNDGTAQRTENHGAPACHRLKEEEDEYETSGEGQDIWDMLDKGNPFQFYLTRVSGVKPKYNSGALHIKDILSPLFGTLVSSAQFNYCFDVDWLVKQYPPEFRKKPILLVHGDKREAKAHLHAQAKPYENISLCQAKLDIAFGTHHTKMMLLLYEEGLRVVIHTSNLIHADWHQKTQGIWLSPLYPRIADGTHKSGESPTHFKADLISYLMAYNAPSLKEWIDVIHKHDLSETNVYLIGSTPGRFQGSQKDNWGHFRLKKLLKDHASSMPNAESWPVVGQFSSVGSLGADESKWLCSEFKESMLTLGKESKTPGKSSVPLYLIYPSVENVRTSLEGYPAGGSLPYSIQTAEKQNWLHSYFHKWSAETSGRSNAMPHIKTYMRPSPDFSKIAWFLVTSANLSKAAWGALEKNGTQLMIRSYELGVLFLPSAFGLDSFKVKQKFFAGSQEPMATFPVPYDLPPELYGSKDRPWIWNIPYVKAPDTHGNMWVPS

The target of assay [9] is Cytochrome P450 2C9 (Homo sapiens) (UniProt P11712). Kind of assay: qHTS Assay for Inhibitors and Substrates of Cytochrome P450 2C9 (AID 883). Also: potency is read from the fitted curve at half-maximal effect; nearly all actives have a fitted effect of over 60% in size. The gist of the method: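 Signal: luciferase luminescence reporting luciferin produced by CYP2C9. Conditions: 10nM enzyme, Luciferin-H 100uM at KM, 25mM KPO4, 37C, 60 min NADPH-driven reaction. Reference: 57uM sulphaphenazole as 100% inhibition.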

Assay [10] addresses Muscarinic acetylcholine receptor M1 (Rattus norvegicus) (UniProt P08482). Nature of the assay: qHTS Assay for Antagonists of Acetylcholine Muscarinic M1 Receptor: Kinetic Measurement of Intracellular Calcium Response (AID 943). Also: series mostly up to about 35 µM; nearly all actives have a fitted effect of over 75% in size. The gist of the method: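 CHO cells expressing rat M1 receptor, Fluo-4 loaded, preincubated 10 min with compound, then stimulated with EC80 carbachol (100 nM final). Kinetic calcium fluorescence over 4 min; response taken as peak over basal signal.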

The target is the same in assay [11]. Nature of the assay: qHTS Assay for Antagonists of Acetylcholine Muscarinic M1 Receptor: Measurement of IP-One Response (AID 944). Also: nearly all actives have a fitted effect of over 75% in size. In short, it runs like this:
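CHO cells stably expressing rat M1, pretreated 10 min with compound, then stimulated 30 min with carbachol at EC80 (200 nM) in LiCl-containing buffer pH 7.4; IP1 accumulation read by HTRF competition (665/620 nm).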

Assay [12] addresses Vitamin D3 receptor (Homo sapiens) (UniProt P11473). Nature of the assay: qHTS for Inhibitors of the vitamin D receptor (VDR): Hit Validation in Primary Screen (AID 602199). Also: potency is read from the fitted curve at half-maximal effect. As to conditions: VDR-coactivator inhibition assay, qHTS confirmation. In short, it runs like this:
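Fluorescence polarization (Ex 620/Em 688 nm) of Alexa 647-SRC2-3 peptide with 800 nM VDR and 5 uM LG19078. Compounds at several concentrations, 2 h at room temperature.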

The target is the same in assay [13]. Kind of assay: qHTS for Inhibitors of the vitamin D receptor (VDR): Hit Validation using a Fluorescein Assay (AID 602200). Also: potency is read from the fitted curve at half-maximal effect. As to conditions: VDR-coactivator binding, fluorescein fluorescence polarization. In short, it runs like this:
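Fluorescence polarization: 1.5 uM VDR-LBD, 5 uM LG19078 and 5 nM fluorescein-labeled SRC2-3 peptide (final) with compounds, 2 h at room temperature. Read at Ex 495/Em 520 nm; peptide-only wells served as control.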

Assay [14] shares this target. Nature of the assay: qHTS for Inhibitors of the vitamin D receptor (VDR): Hit Validation using a Beta-Lactamase Assay (AID 602202). In short, it runs like this:
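Stably transfected HEK293 cells expressing VDR-GAL4 DNA-binding domain fusion with UAS-driven beta-lactamase reporter, activated by agonist LG190178; compounds incubated 18 h, then FRET beta-lactam substrate 2 h; cleaved substrate read at 447 nm emission.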

Cytochrome P450 3A4 (Homo sapiens), sequence (P08684 whole entry, looked up): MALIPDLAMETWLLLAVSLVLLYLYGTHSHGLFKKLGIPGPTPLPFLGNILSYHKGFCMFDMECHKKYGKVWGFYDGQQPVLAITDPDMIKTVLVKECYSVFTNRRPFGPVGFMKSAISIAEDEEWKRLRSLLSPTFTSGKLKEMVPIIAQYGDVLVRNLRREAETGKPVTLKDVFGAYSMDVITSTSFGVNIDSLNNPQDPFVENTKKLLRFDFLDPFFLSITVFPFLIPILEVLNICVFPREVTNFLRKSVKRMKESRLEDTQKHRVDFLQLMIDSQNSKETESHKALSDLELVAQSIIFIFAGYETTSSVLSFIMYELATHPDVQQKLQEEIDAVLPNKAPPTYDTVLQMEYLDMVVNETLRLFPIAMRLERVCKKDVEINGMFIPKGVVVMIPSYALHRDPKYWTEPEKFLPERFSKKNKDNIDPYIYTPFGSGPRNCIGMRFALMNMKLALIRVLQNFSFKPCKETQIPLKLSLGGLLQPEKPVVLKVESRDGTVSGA
Vitamin D3 receptor (Homo sapiens), sequence (P11473 whole entry, looked up): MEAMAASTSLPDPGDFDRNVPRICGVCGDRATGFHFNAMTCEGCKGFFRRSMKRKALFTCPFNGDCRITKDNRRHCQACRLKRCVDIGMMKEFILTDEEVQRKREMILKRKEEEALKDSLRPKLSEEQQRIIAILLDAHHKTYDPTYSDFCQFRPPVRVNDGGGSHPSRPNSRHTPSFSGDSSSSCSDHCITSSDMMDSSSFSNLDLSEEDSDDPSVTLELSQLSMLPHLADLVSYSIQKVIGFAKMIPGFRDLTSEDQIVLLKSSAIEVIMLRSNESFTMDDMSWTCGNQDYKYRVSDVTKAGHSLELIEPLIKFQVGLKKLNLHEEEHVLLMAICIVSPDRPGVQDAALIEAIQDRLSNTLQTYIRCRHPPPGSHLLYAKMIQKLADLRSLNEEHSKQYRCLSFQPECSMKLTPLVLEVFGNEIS
Muscarinic acetylcholine receptor M1 (Rattus norvegicus), sequence (P08482 whole entry, looked up): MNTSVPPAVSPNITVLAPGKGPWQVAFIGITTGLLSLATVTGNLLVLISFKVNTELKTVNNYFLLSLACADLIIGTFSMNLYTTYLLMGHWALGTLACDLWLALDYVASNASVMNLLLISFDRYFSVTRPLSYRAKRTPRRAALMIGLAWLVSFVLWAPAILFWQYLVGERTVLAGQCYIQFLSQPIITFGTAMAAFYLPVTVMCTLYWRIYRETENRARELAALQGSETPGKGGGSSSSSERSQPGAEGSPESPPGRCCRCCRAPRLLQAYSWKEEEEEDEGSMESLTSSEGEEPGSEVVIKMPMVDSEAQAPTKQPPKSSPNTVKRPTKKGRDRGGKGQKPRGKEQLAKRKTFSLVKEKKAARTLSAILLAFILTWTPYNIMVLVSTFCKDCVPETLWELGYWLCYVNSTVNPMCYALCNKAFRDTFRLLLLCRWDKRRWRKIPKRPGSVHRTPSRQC
Cytochrome P450 2D6 (Homo sapiens), sequence (P10635 whole entry, looked up): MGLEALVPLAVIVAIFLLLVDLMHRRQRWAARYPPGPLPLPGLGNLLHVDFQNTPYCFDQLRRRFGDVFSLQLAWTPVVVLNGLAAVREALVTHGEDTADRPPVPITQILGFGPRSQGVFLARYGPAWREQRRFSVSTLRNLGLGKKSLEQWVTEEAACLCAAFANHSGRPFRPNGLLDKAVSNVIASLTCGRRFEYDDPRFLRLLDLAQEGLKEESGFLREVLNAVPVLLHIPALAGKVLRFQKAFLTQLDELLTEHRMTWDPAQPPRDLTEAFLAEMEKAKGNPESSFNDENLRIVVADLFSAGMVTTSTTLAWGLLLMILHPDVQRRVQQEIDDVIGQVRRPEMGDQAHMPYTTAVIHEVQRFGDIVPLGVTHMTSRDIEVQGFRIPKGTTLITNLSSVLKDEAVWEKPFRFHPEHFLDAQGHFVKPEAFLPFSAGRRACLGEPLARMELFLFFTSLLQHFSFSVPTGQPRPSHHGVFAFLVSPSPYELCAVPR

As to `CC1CC2C3CCC4=CC(=O)C=C[C@@]4(C)[C@]3(F)C(O)C[C@]2(C)[C@]1(O)C(=O)CO` (stereo not given in full), the Potency entry in assay [1] was “inactive”. Moreover, the compound was called inactive in assay [2].
Regarding `O=C(Cc1cccs1)NC1C(=O)N2C(C(=O)[O-])=C(C[n+]3ccccc3)CSC12` (stereo not given), the Potency entry in assay [3] and in assay [1] was “inactive” throughout. Moreover, the compound was called inactive in assay [2] and in assay [4].
Turning to `CCOC(=O)c1ccc(NC(=O)CSc2nc3c([nH]c4ccccc43)c(=O)n2C)cc1`, in assay [5], the Potency result was “inactive”. Besides, the Potency in assay [6] was 3.01 µM (active).
For the compound `COC(=O)C1OC(=O)C2OC23[C@]2(C)C(O)CC4C(C)(C)C(OC(C)=O)CC(OC(C)=O)[C@@]4(C)C2CC[C@@]13C` (stereo not given in full), the Potency in [3] was 251 nM (active) and 794 nM (active). In addition, the Potency result in [1] was “inactive”. In addition, the outcome in assay [2] was inactive.
On to `C1CCN2C[C@H]3C[C@H](CN4CCCCC34)C2C1` (stereo not given in full), for which the Potency entry in assay [1] was “inactive”. In addition, the call in assay [2] was inactive.
For `O=c1[nH]cnc2c1ncn2C1OC(CO)C(O)C1O` (stereo not given), the Potency entry in assay [3] and in assay [1] was “inactive” throughout. The compound was classed as inactive in assay [2] and in assay [7].
In the case of `CC(=O)Oc1cc(OC(C)=O)c2c(c1)OC(c1ccc(OC(C)=O)c(OC(C)=O)c1)C(OC(C)=O)C2` (stereo not given), the Potency in assay [3] is 31.6 µM (active). Moreover, the Potency entry in assay [1] was “inactive”. Also, the outcome in assay [2] was inactive.
Regarding `Nc1ccccc1C(=O)CC(N)C(=O)O` (stereo not given), the Potency result in assay [3] and in [1] was “inactive” throughout. Further, the call in assay [2] and in [7] was inactive.
As to `CO/N=C(/C(=O)NC1C(=O)N2C(C(=O)O)=C(CSc3nc(=O)c(O)nn3C)CSC12)c1csc(N)n1` (stereo not given), the Potency result in [1] is “inactive”. Besides, the call in assay [2] was inactive. Also, the Potency in [8] is 1.78 µM (active) and 12.6 µM (active).
Turning to `O=c1c(O)c(-c2ccc(O)cc2)oc2ccccc12`, in [3], the Potency was 12.6 µM (active). Besides, the result in assay [2] was inactive.
For `Nc1ccn(C2OC(CO)C(O)C2O)c(=O)n1` (stereo not given), in [1], the Potency result was “inactive”. In [2], the result was inactive.
On to `O=C(O)[C@H]1CCCN(CCC=C(c2ccccc2)c2ccccc2)C1`, for which, in assay [9], the Potency is 7.94 µM (active). For the same compound, the Potency entry in [10] and in [11] was “inactive” in each case.
`CN(C)CCOC(c1ccccc1)c1ccccc1` (tested in a mixture with another compound): the Potency result in [1] is “inactive”. The outcome in assay [2] was inactive.
With `CC(=O)Oc1c(C)c(C)c2c(c1C)CCC(C)(CCCC(C)CCCC(C)CCCC(C)C)O2` (stereo not given), the Potency result in assay [3] and in assay [1] was “inactive” in each case. For the same compound, the compound was classed as inactive in assay [2] and in [7].
`CCOc1ccc(NC(=O)c2c(NC(=O)Cc3ccccc3)sc3c2CCC(C)C3)cc1` (stereo not given): the Potency in assay [12] was 5.62 µM (active); in assay [13] it was 8.91 µM (active). Moreover, the Potency entry in assay [14] was “inactive”.
For the compound `Cc1nnc(SCC(=O)NCc2ccccc2Cl)c2nn(-c3ccccc3)c(C)c12`, the Potency in [6] is 3.01 µM (active).
For `N#C/C(=C\c1ccc(O)c(O)c1)C(=O)NCCCCc1ccccc1`, in [7], the outcome was inactive.
